In all, about 3,200 compounds went through this assay and about 110 (3.4%) showed an effect of 50% or more. The entries come from a sample that favours strong results as a whole.
These compounds were tested on T1, V. cholerae SAD30. Details: relative growth, OD600, LB; 25 µM; inhibitor.
T1 construct: SAD30
Parameters: species or system S. aureus MSSA476 (TSB) or V. cholerae SAD30 (LB); 384-well bacterial growth screen at 25 uM, OD600 relative to DMSO control

First: CC(Cl)C(=O)N1CCN(Cc2cc(=O)n3ccsc3n2)CC1 (stereo not shown) [6-P17, 7-{[4-(2-chloropropanoyl)piperazin-1-yl]methyl}-5H-[1,3]thiazolo[3,2-a]pyrimidin-5-one]
Second: C=CC(=O)N1CCC(C(=O)N2Cc3ccc([N+](=O)[O-])cc3C2)CC1 [2-F04, 1-[4-(5-nitro-2,3-dihydro-1H-isoindole-2-carbonyl)piperidin-1-yl]prop-2-en-1-one]
The “% of control remaining” value of the first is lower: 97.5258% for the first, 98.2245% for the second.

First: C=CC(=O)N1CCCCC(S(C)(=O)=O)C1 (stereo not shown) [2-E17, 1-(3-methanesulfonylazepan-1-yl)prop-2-en-1-one]
Second: C=CC(=O)N1CCCC(c2nc(N(C)C)no2)C1 (stereo not shown) [3-A13, 1-{3-[3-(dimethylamino)-1,2,4-oxadiazol-5-yl]piperidin-1-yl}prop-2-en-1-one]
The “% of control remaining” value of the first is lower: 92.6662% for the first, 112.204% for the second.

Going from `CCc1nocc1CN(C)C(=O)CCl` [5-B11, 2-chloro-N-[(3-ethyl-1,2-oxazol-4-yl)methyl]-N-methylacetamide] to `CCn1nc(C)c(CN(C)C(=O)CCl)c1C` [5-A10, 2-chloro-N-[(1-ethyl-3,5-dimethyl-1H-pyrazol-4-yl)methyl]-N-methylacetamide], the “% of control remaining” value rises from 90.6168% to 104.907%.

Compared with `Cn1ncc(C(=O)CCl)n1` [10-J10, 2-chloro-1-(2-methyl-2H-1,2,3-triazol-4-yl)ethan-1-one], `CCn1ncc(C(=O)CCl)n1` [10-E13, 2-chloro-1-(2-ethyl-2H-1,2,3-triazol-4-yl)ethan-1-one] is lower in “% of control remaining” value: 112.838% for the first, 0% for the second.

Going from `CCn1cc(NC(=O)CCl)cn1.Cl` [6-I15, 2-chloro-N-(1-ethyl-1H-pyrazol-4-yl)acetamide hydrochloride] to `Cc1ccc(F)cc1NC(=O)CCl` [4-O03, 2-chloro-N-(5-fluoro-2-methylphenyl)acetamide], the “% of control remaining” value rises from 98.4359% to 106.103%.

Going from `CCn1nc(C)c(C(=O)CCl)n1` [10-P08, 2-chloro-1-(2-ethyl-5-methyl-2H-1,2,3-triazol-4-yl)ethan-1-one] to `CCn1nc(C)c(CNC(=O)CCl)c1C` [7-P10, 2-chloro-N-[(1-ethyl-3,5-dimethyl-1H-pyrazol-4-yl)methyl]acetamide], the “% of control remaining” value rises from 40.2104% to 85.1148%.

Compared with `O=S(=O)(CC=C(Cl)Cl)N1CCSSCC1` [10-P19, 5-(3,3-dichloroprop-2-ene-1-sulfonyl)-1,2,5-dithiazepane], `O=C(CCl)Nc1ccc(Cl)c(S(=O)(=O)N2CCCCC2)c1` [4-P14, 2-chloro-N-[4-chloro-3-(piperidine-1-sulfonyl)phenyl]acetamide] is higher in “% of control remaining” value: 92.5774% for the first, 110.589% for the second.

Compared with `C=CC(=O)NCc1ccc(S(=O)(=O)NC2CC2)cc1` [2-P19, N-{[4-(cyclopropylsulfamoyl)phenyl]methyl}prop-2-enamide], `C=CC(=O)Nc1ccc(S(=O)(=O)N(C)C)c(C)c1` [2-E06, N-[4-(dimethylsulfamoyl)-3-methylphenyl]prop-2-enamide] is lower in “% of control remaining” value: 96.8349% for the first, 93.4382% for the second.

Compared with `CC(Cl)C(=O)NCC1CN(c2nncs2)CCO1` (stereo not shown) [7-O03, 2-chloro-N-{[4-(1,3,4-thiadiazol-2-yl)morpholin-2-yl]methyl}propanamide], `CN(C)c1nc(N2CCOCC2)ncc1NC(=O)CCl` [5-M22, 2-chloro-N-[4-(dimethylamino)-2-(morpholin-4-yl)pyrimidin-5-yl]acetamide] is higher in “% of control remaining” value: 90.798% for the first, 105.916% for the second.

Compared with `O=C(CCl)N1CC(Cc2ccc(F)cc2F)C1` [5-G20, 2-chloro-1-{3-[(2,4-difluorophenyl)methyl]azetidin-1-yl}ethan-1-one], `O=C(CCl)Cc1ccc(F)cc1F` [10-G17, 1-chloro-3-(2,4-difluorophenyl)propan-2-one] is lower in “% of control remaining” value: 89.2718% for the first, 31.4826% for the second.

Compared with `O=C(CCl)Nc1c(Cl)cc(Cl)cc1Cl` [5-B16, 2-chloro-N-(2,4,6-trichlorophenyl)acetamide], `O=C(CCl)NCCc1ccc(Cl)cc1Cl` [6-M16, 2-chloro-N-[2-(2,4-dichlorophenyl)ethyl]acetamide] is lower in “% of control remaining” value: 98.3503% for the first, 96.0091% for the second.

Compared with `O=C(CCl)N(Cc1ccccc1)Cc1ccc(F)cc1` [5-I06, N-benzyl-2-chloro-N-[(4-fluorophenyl)methyl]acetamide], `O=C(CCl)Cc1ccc(F)cc1Cl` [10-E19, 1-chloro-3-(2-chloro-4-fluorophenyl)propan-2-one] is lower in “% of control remaining” value: 81.2021% for the first, 21.0403% for the second.

Compared with `O=C(CCl)Cc1ccc(Cl)cc1Cl` [10-A15, 1-chloro-3-(2,4-dichlorophenyl)propan-2-one], `O=C(CCl)COc1ccc(Cl)cc1` [10-M17, 1-chloro-3-(4-chlorophenoxy)propan-2-one] is lower in “% of control remaining” value: 22.1313% for the first, 11.6891% for the second.

Compared with `CC(Cl)C(=O)N(CCc1ccc(F)cc1F)C(C)C` (stereo not shown) [6-D18, 2-chloro-N-[2-(2,4-difluorophenyl)ethyl]-N-(propan-2-yl)propanamide], `CC(Cl)C(=O)N(C)CCOc1ccc(Cl)cc1` (stereo not shown) [6-C12, 2-chloro-N-[2-(4-chlorophenoxy)ethyl]-N-methylpropanamide] is higher in “% of control remaining” value: 71.5897% for the first, 74.0165% for the second.

First: N#CC(=Cc1cccc(O)c1)C(=O)Nc1ccc(N2CCOCC2)cc1 [8-I14, 2-cyano-3-(3-hydroxyphenyl)-N-[4-(morpholin-4-yl)phenyl]prop-2-enamide]
Second: CC1CN(c2ccc(NC(=O)C(C#N)=Cc3ccco3)cc2)CC(C)O1 (stereo not shown) [9-J09, 2-cyano-N-[4-(2,6-dimethylmorpholin-4-yl)phenyl]-3-(furan-2-yl)prop-2-enamide]
The “% of control remaining” value of the first is lower: 71.0401% for the first, 84.3644% for the second.

Compared with `C=CC(=O)N1CCC(F)CC1` [1-D14, 1-(4-fluoropiperidin-1-yl)prop-2-en-1-one], `C=CC(=O)N1CCC(C(=O)N2CCC[C@H]2c2ncn[nH]2)CC1` [2-D12, 1-{4-[(2S)-2-(1H-1,2,4-triazol-5-yl)pyrrolidine-1-carbonyl]piperidin-1-yl}prop-2-en-1-one] is higher in “% of control remaining” value: 79.2444% for the first, 91.1223% for the second.

Going from `C=CC(=O)N(CCC(N)=O)C1CCOc2ccccc21` (stereo not shown) [3-F13, N-(2-carbamoylethyl)-N-(3,4-dihydro-2H-1-benzopyran-4-yl)prop-2-enamide] to `C=CC(=O)NC1(C(N)=O)Cc2ccccc2C1` [2-D15, 2-(prop-2-enamido)-2,3-dihydro-1H-indene-2-carboxamide], the “% of control remaining” value falls from 92.0897% to 88.8063%.

Going from `Cc1cc(C(=O)CCl)c(C)n1CCc1cccs1` [10-F16, 2-chloro-1-{2,5-dimethyl-1-[2-(thiophen-2-yl)ethyl]-1H-pyrrol-3-yl}ethan-1-one] to `CCOc1ccc(-n2c(C)cc(C(=O)CCl)c2C)cc1` [10-K08, 2-chloro-1-[1-(4-ethoxyphenyl)-2,5-dimethyl-1H-pyrrol-3-yl]ethan-1-one], the “% of control remaining” value falls from 110.189% to 98.9675%.

First: C=CC(=O)Nc1sc2c(c1C(N)=O)CCCCC2 [1-F21, 2-(prop-2-enamido)-4H,5H,6H,7H,8H-cyclohepta[b]thiophene-3-carboxamide]
Second: Cc1ccc(C(=O)c2c(NC(=O)CCl)sc3c2CCCC3)cc1 [6-A12, 2-chloro-N-[3-(4-methylbenzoyl)-4,5,6,7-tetrahydro-1-benzothiophen-2-yl]acetamide]
The “% of control remaining” value of the first is lower: 88.1913% for the first, 94.644% for the second.

Compared with `N#Cc1ccc(OC2CN(C(=O)CCl)C2)cc1` [5-K07, 4-{[1-(2-chloroacetyl)azetidin-3-yl]oxy}benzonitrile], `N#Cc1ccc(C(=O)CCl)cc1` [10-F10, 4-(2-chloroacetyl)benzonitrile] is lower in “% of control remaining” value: 141.893% for the first, 0% for the second.

Compared with `CSc1ccccc1NC(=O)CCl` [4-E11, 2-chloro-N-[2-(methylsulfanyl)phenyl]acetamide], `CSc1ccccc1NC(=O)CN(C)C(=O)CCl` [4-L03, 2-chloro-N-methyl-N-({[2-(methylsulfanyl)phenyl]carbamoyl}methyl)acetamide] is higher in “% of control remaining” value: 92.3011% for the first, 116.282% for the second.

Compared with `CCOc1ccc(C(=O)CCl)cc1` [10-F12, 2-chloro-1-(4-ethoxyphenyl)ethan-1-one], `CCOc1ccc(C(=O)C(C)Cl)cc1` (stereo not shown) [10-G06, 2-chloro-1-(4-ethoxyphenyl)propan-1-one] is higher in “% of control remaining” value: 15.1179% for the first, 103.331% for the second.

Going from `CSc1cc(C(=O)CCl)ccc1NC(C)=O` [10-H08, N-[4-(2-chloroacetyl)-2-(methylsulfanyl)phenyl]acetamide] to `CC(c1ccccc1F)N1CCCC(NC(=O)CCl)C1=O` (stereo not shown) [5-I10, 2-chloro-N-{1-[1-(2-fluorophenyl)ethyl]-2-oxopiperidin-3-yl}acetamide], the “% of control remaining” value rises from 25.2484% to 94.4836%.

Going from `CN(CCOc1ccc(Cl)cc1)C(=O)CCl` [5-D16, 2-chloro-N-[2-(4-chlorophenoxy)ethyl]-N-methylacetamide] to `C=CC(=O)Nc1cc(C)nn1-c1ccccc1F` [2-C15, N-[1-(2-fluorophenyl)-3-methyl-1H-pyrazol-5-yl]prop-2-enamide], the “% of control remaining” value rises from 80.0252% to 95.1365%.

For `N#CC(=Cc1ccc2ccccc2c1)C(=O)NC(N)=O` [9-K10, {2-cyano-2-[(naphthalen-2-yl)methylidene]acetyl}urea], the “% of control remaining” value was 87.0836%.

From article PMC11995724, “Antibiotic target discovery by integrated phenotypic and activity-based profiling of electrophilic fragments” (Cell chemical biology, 2025)
